D2 antag: D2 dopamine receptor (human) antagonism; hit rate 2% among 340,000; inhibition, % at 10 µM; P14416; HEK293 TREx D2 cells, calcium flux, dopamine EC80; AID 485344; in the data active means inhibition above about 30%; inactive means below that, where a call was filed; further: 0% is about no effect
Target sequence (P14416 whole entry, looked up): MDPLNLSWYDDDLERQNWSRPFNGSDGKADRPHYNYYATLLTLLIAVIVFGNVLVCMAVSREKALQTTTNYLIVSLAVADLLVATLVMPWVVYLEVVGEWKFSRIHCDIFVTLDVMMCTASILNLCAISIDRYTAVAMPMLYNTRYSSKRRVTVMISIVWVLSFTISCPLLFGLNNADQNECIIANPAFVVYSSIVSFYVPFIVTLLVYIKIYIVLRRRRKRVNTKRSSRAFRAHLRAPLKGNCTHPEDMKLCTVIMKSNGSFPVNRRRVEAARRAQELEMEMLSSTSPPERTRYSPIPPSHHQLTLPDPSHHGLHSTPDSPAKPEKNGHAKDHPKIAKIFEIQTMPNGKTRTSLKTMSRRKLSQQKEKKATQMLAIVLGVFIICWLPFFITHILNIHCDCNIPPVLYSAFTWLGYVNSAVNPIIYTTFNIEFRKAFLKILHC
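Measurement of antagonist activity uses fluorescent calcium dye in inducible HEK293 T-REx D2 cells: 10 s baseline, compound addition with 180 s read, EC80 dopamine addition with a further 180 s read.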
D2 ag-1: activates the human D2 dopamine receptor | HEK293 T-REx D2 cells, calcium flux agonist mode | activation, % at 2 µM | hit rate 0.53% among 340,000 | P14416;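 active means activation over 3 SD above normal in the single-dose calcium agonist read, cut at about 30% in these data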; further: 0% is about no effect
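Tetracycline-induced HEK293 Trex cells with D2 receptor force-coupled to calcium signaling, plated overnight at 30 C and loaded with no-wash calcium dye. Calcium flux read kinetically for 180 s after compound addition; responses flag agonists.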
D2 ag-2: activates the human D2 dopamine receptor; DiscoveRx PathHunter D2 beta-arrestin, luminescence, 90 min; 100% = 57 uM dopamine signal; hit rate 0.084% among 360,000; activation, % (no concentration beside the values); P14416; in the data active means activation above about 40%
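DiscoveRx PathHunter D2 beta-arrestin cells (2,100/well) attached overnight, then compound-stimulated 90 min at 37 C in HBSS/10 mM HEPES/0.1% Tween-20 buffer; beta-galactosidase complementation read by luminescence after 1 h at ambient temperature. Dopamine 57 uM final (EC100) as control.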
D2 PAM-1: positively modulates the human D2 dopamine receptor allosterically. P14416. hit rate 0.34% among 340,000. AID 485347. HEK293 T-REx D2, calcium flux, EC20 dopamine potentiation. potentiation, % at 10 µM;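 active means potentiation over 3 SD above the plate norm, cut at about 30% in these data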; further: 0% is about no effect
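Tetracycline-induced HEK293 T-REx cells force-coupled to calcium signalling expressed D2; compounds were pin-added after a 10 s baseline, read kinetically 180 s, then an EC20 dopamine challenge followed with a further 180 s calcium read.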
D2 PAM-2: positive allosteric modulators of human D2 dopamine receptor; P14416; DiscoveRx D2 beta-arrestin cells, luminescence, 90 min; 100% = 57 uM dopamine signal; potentiation, % (no concentration beside the values); hit rate 0.23% among 360,000; AID 624464; in the data active means potentiation above about 50%
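PathHunter D2 cells, attached overnight at 37 deg C, received compound in DMSO plus dopamine at EC20 (50 nM final) for 90 min at 37 deg C. Beta-arrestin recruitment was read as luminescence after 1 h with detection reagent at ambient temperature.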
* = called active by the depositor; . = no result given. An excerpt weighted towards active compounds, which were near 2.4% of everything screened.

SMILES | D2 antag | D2 ag-1 | D2 ag-2 | D2 PAM-1 | D2 PAM-2
O=C1NCN(c2ccccc2)C12CCN(C(c1ccnc3ccccc13)c1nnnn1C1CCCC1)CC2 (configuration not stated) | . | . | -1.8 | . | -3.7
O=c1c2ccccc2nc(/C=C\c2cccc(Br)c2)n1-c1ccc(O)cc1 | . | 1.0 | . | 5.6 | .
Cc1ccc(-n2c(/C=C/c3cc(Br)cs3)nc3ccccc3c2=O)cc1C | . | 1.1 | . | -10.4 | .
CCN(CC)P(=O)(c1n(CC)cc[n+]1CC)N(CC)CC | -16.7 | -0.2 | -3.9 | 31.5* | -1.3
COC(=O)c1ccc(NC(=O)c2cccn(Cc3ccccc3C)c2=O)cc1 | . | 0.8 | . | -6.2 | .
COc1ccccc1CN1CCN(Cc2ccc(Cl)cc2)CC1 | 76.4* | 0.6 | -1.4 | -24.1 | -23.5
CN1/C(=C\C=C2C(=O)NC(=S)NC2=O)C(C)(C)c2ccccc21 | 30.6* | 127.6* | -1.7 | 7.2 | 7.4
CC1(C)OC(c2ccccc2)=C/C(=C/C=C2C(=O)NC(=S)NC2=O)O1 | 63.0* | 9.3 | 9.5 | 1.1 | 4.0
Cc1ccc(CN2CCN(Cc3ccccc3F)CC2)cc1 | 38.9* | -1.3 | -4.2 | -15.4 | -21.5
COC(=O)C(O)(c1ccc(NC(=S)NC(=O)c2ccc(Cl)cc2Cl)c(C)c1)C(F)(F)F (configuration not stated) | 5.5 | 19.8 | -14.2 | -7.9 | -5.8
O=C1NC(=S)NC(=O)C1=Cc1cccc2cc3ccccc3cc12 | 9.2 | 0.5 | -9.6 | 10.2 | -60.0
COc1ccccc1N1CCN(Cc2ccc(SC)cc2)CC1 | 78.8* | -1.1 | -3.2 | -21.4 | -81.7
COc1ccccc1N1CCN(Cc2ccc(Cl)cc2Cl)CC1 | 34.7* | -1.5 | -0.1 | -29.8 | -34.6
CC[C@H]1C2C[C@H]3[C@@H]4N(C)c5ccccc5C45C[C@H](C2[C@H]5O)N3[C@@H]1O (some centres not stated) | 35.8* | 0.6 | -2.0 | -9.6 | -25.7
Cc1[nH]c2ccccc2c1CN1CCCCC1 | . | . | -2.0 | . | -20.7
NNCc1cccc(O)c1 | -22.1 | -0.4 | 1.7 | -3.1 | -9.4
C[C@]12CCC3C(CC[C@H]4C[C@@H](O)CC[C@]34C)C1=CC[C@@H]2O (some centres not stated) | . | . | 5.7 | . | -3.0
CN1CC(C(=O)c2ccc(F)cc2)C(c2ccc(F)cc2)C1 (configuration not stated) | 99.9* | 0.6 | -7.9 | -46.2 | -28.5
COC(=O)C1=C(c2ccccc2OCc2ccccc2)C[C@@H]2CC[C@H]1N2C(=O)NCc1cccc(F)c1 | -12.3 | 0.4 | -3.2 | 0.9 | -12.3
CCCC(CCC)C(=O)OC[N+](C)(C)CCOC(=O)C(O)(c1ccccc1)C1CCCC1 (configuration not stated) | 39.1* | -1.4 | -5.4 | -3.6 | -10.6
CSc1ccc(CN2CCN(c3ccccc3C)CC2)cc1 | 70.8* | 0.1 | 3.3 | -31.8 | -15.3
COc1ccc(CNC(=O)CCC(=O)N2C[C@H]3C[C@H](C2)c2cccc(=O)n2C3)cc1OC | 36.4* | 0.4 | -2.8 | -1.7 | -25.7
C[C@]12CC[C@@H](O)C[C@@H]1CC[C@@H]1[C@@H]2CC[C@]2(C)C(=O)[C@H](O)C[C@@H]12 | . | . | 0.0 | . | -10.4
CC(OC(=O)c1cn(C)c2ccccc12)C(=O)N1CCCC1 (configuration not stated) | -11.7 | 0.2 | -1.8 | 4.5 | 10.9
O=C(NN=Cc1ccc(N(CCCl)CCCl)cc1)c1cccnc1 | . | . | 3.5 | . | 5.0
SMILES | D2 antag | D2 ag-1 | D2 ag-2 | D2 PAM-1 | D2 PAM-2
CCOC(=O)c1ccc(N2C(=O)CC(N3CC=C(c4ccc(F)cc4)CC3)C2=O)cc1 (configuration not stated) | -9.4 | -1.2 | -0.9 | 1.0 | -1.2
Oc1ccc(CC2CC3CCN2CC3)cc1O (configuration not stated) | -6.4 | 30.0* | 7.3 | -1.0 | -10.0
CCN1CCN(c2ccc(NC(C)=O)cc2Cl)CC1 | 41.6* | -0.3 | -4.4 | 8.7 | -4.8
COc1ccc(C(CNC(=O)c2ccc3c(c2)CCC3)N(C)C)cc1 (configuration not stated) | 79.5* | -0.8 | -3.6 | -27.9 | -17.0
O=C(COC(=O)Cc1ccccc1)Nc1nnc(-c2ccccc2)o1 | 30.6* | 0.2 | 1.6 | -11.3 | -65.6
COc1ccc(OCC(=O)N2CCN(Cc3cc(=O)n4nc(-c5ccccc5C)sc4n3)CC2)cc1 | . | -0.1 | . | 14.9 | .
CCCC1=Nc2cc(C(=O)NCCCN(CC)CC)ccc2Sc2ccccc21 | . | 1.1 | . | -13.2 | .

Compound activity from PubChem BioAssay.
